According to PubChem BioAssay (NCI):
Values joined by “and” are separate entries in the source; they are usually repeats but may differ in a detail not shown here. Equal values may be shown once. Compounds without any hit were thinned out: in the full panel of roughly 83,000, 20% have a hit.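 Activity criterion: percent growth below 10, measured after cells in 96-well plates were exposed to a single compound concentration for 48 hours.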 A number with no mark means an inactive call. Active and inactive are the calls of the source. Starred links: 1 amine or outer side, 2 acyl side, 3 side chain; linkers in the order of their positions; H or OH if unused. Positions of bridges follow the written chain, without caps; N, C: chain ends. Non-standard residues stand in square brackets, D forms with d. Residues, ends and D or L forms follow the SMILES beside them. Chains are numbered I, II in the order given. Actinocin(9to1) = Cc1c2oc3c(C)ccc(C(=O)[*:1])c3nc-2c(C(=O)[*:2])c(N)c1=O; aThr = C[C@H](O)[C@H](N)C(=O)O; NMeV = CN[C@H](C(=O)O)C(C)C; Sar = CNCC(=O)O

These compounds were tested on HCT-116 colon (assay: NCI-60 one-dose screen, 48 h (100 = growth as untreated, 0 = no growth, -100 = all killed)). Conditions: 0.0025 µM.
Method: Growth inhibition of the HCT-116 human tumor cell line is measured as a screen for anti-cancer activity. Cells are grown in 96 well plates and exposed to the test compound for 48 hours. Compounds are tested at a single concentration, which is 10^-5 M for most compounds. The reported endpoint is percent growth (GI% or GIPRCNT), where numbers from 0 - 100% represent growth inhibition, and numbers from -100% - 0 represent cell death. For example, a value of 40 represents 60% growth inhibition. A value of 0 means no net growth occurred over the course of the experiment. A value of -40 indicates 40% of cells at the beginning of the experiment died by the end of the experiment. A value of -100 means all cells are dead at the end of the experiment.
NCI-60 Human Tumor Cell Lines Screen was performed using the standard one-dose NCI protocol, which is described in more detail at https://dtp.cancer.gov/discovery_development/nci-60/default.htm.
Compounds with GIPRCNT values below 10 were considered active. Activity score was based on GIPRCNT using the following formula: […]
Score is 0 for GIPRCNT values of 100 or above, 50 for GIPRCNT values of 0, and 100 for GIPRCNT values of -100.
Work on `Cc1c2oc3c(C)ccc(C(=O)N[C@@H]4C(=O)N[C@H](C(C)C)C(=O)N5CCC[C@H]5C(=O)N(C)CC(=O)N(C)[C@@H](C(C)C)C(=O)O[C@H]4C)c3nc-2c(C(=O)N[C@@H]2C(=O)N[C@H](C(C)C)C(=O)N3CCC[C@H]3C(=O)N(C)CC(=O)N(C)[C@@H](C(C)C)C(=O)O[C@H]2C)c(N)c1=O` (I: [aThr][dV]P[Sar][NMeV] / II: [aThr][dV]P[Sar][NMeV]; ester I:1-I:C, II:1-II:C; linker I:N-II:N via Actinocin(9to1)) yielded a growth of 16%.

Same assay, conditions: 10 µM
`CN1CCN(c2ccc3nc(-c4ccc5nc(-c6ccc(O)cc6)[nH]c5c4)[nH]c3c2)CC1` gave a growth of 48.3%.
For `O=c1[nH]cc(F)c(=O)[nH]1`, the growth was 33.9% and 46.9%.
With `Cc1cc(NCCCN(C)C)c2ccc3c(ccc4c(NCCCN(C)C)cc(C)nc43)c2n1` the growth was -15.4% (active).
`CCCCCCCCCCCCCCCCCN` gave a growth of 102%.
Work on `CSc1ccc2c(c1)C(N1CCN(C)CC1)Cc1ccccc1S2` (configuration not stated) yielded a growth of 29.3%.
With `Cc1c2oc3c(C)ccc(C(=O)N[C@@H]4C(=O)N[C@H](C(C)C)C(=O)N5CCC[C@H]5C(=O)N(C)CC(=O)N(C)[C@@H](C(C)C)C(=O)O[C@H]4C)c3nc-2c(C(=O)N[C@@H]2C(=O)N[C@H](C(C)C)C(=O)N3CCC[C@H]3C(=O)N(C)CC(=O)N(C)[C@@H](C(C)C)C(=O)O[C@H]2C)c(N)c1=O` (I: [aThr][dV]P[Sar][NMeV] / II: [aThr][dV]P[Sar][NMeV]; ester I:1-I:C, II:1-II:C; linker I:N-II:N via Actinocin(9to1)) the growth was -29.5% (active).
In the case of `S=c1[nH]nc(Cc2ccccc2)c(=S)[nH]1`, the growth is reported as 100%.
With `Nc1ccc2cc(Br)c3ccccc3c2c1` the growth was 71.1%.
`O=C(/C(=C/c1ccccc1)CBr)c1ccccc1` showed a growth of 35.8%.
`CN(C)CCC(=O)c1c[nH]c2ccccc12` showed a growth of 103%.
For `Cc1cnc(/C=N\NC(N)=S)c2cccc(N)c12`, the growth was 17.4%.
Compound `BrC/C=C/C[P+](c1ccccc1)(c1ccccc1)c1ccccc1` has a growth of 14.8%.
`N#C/C(=C1C=C/C(=N\O)C(Cl)=C\1)c1ccccc1` was tested, and the growth was 5.69% (active).
For `COc1cc(C(C)(C)C)cc(OC)c1C(O)(c1c(OC)cc(C(C)(C)C)cc1OC)c1c(OC)cc(C(C)(C)C)cc1OC`, the growth was -100% (active).

Same assay, conditions: 25 µM
With `O=c1[nH]cc(F)c(=O)[nH]1` the growth was 17.8%.

Same assay, conditions: 50 µM
With `O=c1[nH]cc(F)c(=O)[nH]1` the growth was 28.3%.
